The values that follow come from PMC7862700, “An all-to-all approach to the identification of sequence-specific readers for epigenetic DNA modifications on cytosine”.

Assay in all cases: DAPPL (digital affinity profiling via proximity ligation, sequencing); 10 mM Tris-HCl pH 7.5, 50 mM NaCl, 1 mM DTT, 4% glycerol, room temperature, 30 min; GST-TFs on glutathione beads, 16-mer random dsDNA library, 0.1% formaldehyde crosslink after washing; high values mean tight binding
Holding throughout (details): protein: recombinant; tags: N-terminal GST; dsDNA, one strand shown

Test [1] deals with T1, FLI1 (Homo sapiens, UniProt Q01543 1-452).
T1 sequence: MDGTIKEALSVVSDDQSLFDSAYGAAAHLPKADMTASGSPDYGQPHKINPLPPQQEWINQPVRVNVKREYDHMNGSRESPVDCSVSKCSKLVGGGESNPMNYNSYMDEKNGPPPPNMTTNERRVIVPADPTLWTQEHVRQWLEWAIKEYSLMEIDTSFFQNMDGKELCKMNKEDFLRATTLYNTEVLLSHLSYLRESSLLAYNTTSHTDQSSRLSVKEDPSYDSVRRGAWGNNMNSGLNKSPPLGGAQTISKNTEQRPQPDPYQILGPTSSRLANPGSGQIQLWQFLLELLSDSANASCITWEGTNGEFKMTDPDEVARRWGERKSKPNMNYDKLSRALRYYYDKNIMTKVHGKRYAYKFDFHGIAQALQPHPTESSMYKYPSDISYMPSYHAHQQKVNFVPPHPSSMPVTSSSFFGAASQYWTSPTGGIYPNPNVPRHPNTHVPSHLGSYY
In a few lines: (§1)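 After expression in yeast as GST fusions, human transcription factors were bound to glutathione beads, DNA-barcoded and mixed with a tag-only sample. The pools were incubated with 200 nmole of a 16-mer random double-stranded DNA library in Tris/NaCl/DTT/glycerol buffer (30 min, room temperature), washed and crosslinked with 0.1% formaldehyde. Proximity ligation with BsaI/T4 ligase ran for 1 h at 37 °C, before PCR amplification and sequencing on an Illumina NextSeq500. Binding signal is a hexamer's read frequency for a factor divided by its frequency for the tag-only sample.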

The target in test [2] is T2, ELK1 (Homo sapiens, UniProt P19419 1-428).
T2 sequence: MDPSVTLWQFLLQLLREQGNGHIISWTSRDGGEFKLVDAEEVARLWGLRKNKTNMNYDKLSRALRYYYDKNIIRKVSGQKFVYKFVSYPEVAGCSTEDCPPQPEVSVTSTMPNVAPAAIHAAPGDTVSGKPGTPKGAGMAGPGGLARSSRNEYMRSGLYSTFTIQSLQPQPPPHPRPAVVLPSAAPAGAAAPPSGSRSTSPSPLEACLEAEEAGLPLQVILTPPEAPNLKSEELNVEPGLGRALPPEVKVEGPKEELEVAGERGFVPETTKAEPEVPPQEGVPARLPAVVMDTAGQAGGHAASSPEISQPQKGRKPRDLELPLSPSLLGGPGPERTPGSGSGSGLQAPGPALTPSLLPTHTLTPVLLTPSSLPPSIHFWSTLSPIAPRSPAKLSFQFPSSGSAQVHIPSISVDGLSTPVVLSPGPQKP
In outline: as §1

Test [3] has as its target T3, GABPA (Homo sapiens, UniProt Q06546 1-454).
T3 sequence: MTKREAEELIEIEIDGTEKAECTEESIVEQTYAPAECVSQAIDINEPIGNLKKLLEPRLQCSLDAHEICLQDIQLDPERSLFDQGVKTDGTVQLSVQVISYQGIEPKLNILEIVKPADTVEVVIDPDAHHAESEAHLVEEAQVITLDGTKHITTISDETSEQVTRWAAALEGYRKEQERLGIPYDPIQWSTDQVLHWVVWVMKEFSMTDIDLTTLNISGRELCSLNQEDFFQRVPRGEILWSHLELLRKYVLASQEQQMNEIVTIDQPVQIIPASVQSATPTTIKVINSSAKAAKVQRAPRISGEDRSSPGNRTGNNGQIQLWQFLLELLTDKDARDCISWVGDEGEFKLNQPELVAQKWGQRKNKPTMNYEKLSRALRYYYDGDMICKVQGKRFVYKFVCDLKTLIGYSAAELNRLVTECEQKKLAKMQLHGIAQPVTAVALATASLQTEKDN
In outline: as §1

Test [4] addresses T4, ERG (Homo sapiens, UniProt P11308 1-479).
T4 sequence: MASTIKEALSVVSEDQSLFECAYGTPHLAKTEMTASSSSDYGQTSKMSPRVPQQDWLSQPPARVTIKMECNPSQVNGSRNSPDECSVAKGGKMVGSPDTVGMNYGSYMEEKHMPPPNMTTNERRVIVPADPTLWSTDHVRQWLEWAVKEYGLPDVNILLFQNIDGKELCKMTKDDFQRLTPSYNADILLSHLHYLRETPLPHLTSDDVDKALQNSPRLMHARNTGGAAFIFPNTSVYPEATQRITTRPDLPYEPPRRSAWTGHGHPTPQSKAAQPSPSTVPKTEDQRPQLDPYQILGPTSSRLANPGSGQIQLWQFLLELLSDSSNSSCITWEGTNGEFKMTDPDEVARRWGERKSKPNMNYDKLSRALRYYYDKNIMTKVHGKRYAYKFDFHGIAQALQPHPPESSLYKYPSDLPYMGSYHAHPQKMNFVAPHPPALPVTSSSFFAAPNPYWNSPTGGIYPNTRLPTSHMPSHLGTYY
In a few lines:
as §1

In test [5] the target is ELF1 (Homo sapiens, UniProt P32519 1-619). In outline: as §1
Test [6] has as its target T5, EHF (Homo sapiens, UniProt Q9NZC4 1-300).
T5 sequence: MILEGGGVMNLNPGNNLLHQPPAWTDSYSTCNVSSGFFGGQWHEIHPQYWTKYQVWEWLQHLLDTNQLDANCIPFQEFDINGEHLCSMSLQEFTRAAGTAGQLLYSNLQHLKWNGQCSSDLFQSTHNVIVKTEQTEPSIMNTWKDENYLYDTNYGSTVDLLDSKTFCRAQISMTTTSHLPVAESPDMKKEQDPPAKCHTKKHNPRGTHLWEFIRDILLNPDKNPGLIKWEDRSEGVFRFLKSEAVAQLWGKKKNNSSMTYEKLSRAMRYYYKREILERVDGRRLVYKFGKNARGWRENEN
In outline: as §1

The target in test [7] is SPI1 (Homo sapiens, UniProt P17947 1-270). In outline: as §1
Test [8] deals with SPIB (Homo sapiens, UniProt Q01892 1-262). In outline:
as §1

The target in test [9] is T6, ELK3 (Homo sapiens, UniProt P41970 1-407).
T6 sequence: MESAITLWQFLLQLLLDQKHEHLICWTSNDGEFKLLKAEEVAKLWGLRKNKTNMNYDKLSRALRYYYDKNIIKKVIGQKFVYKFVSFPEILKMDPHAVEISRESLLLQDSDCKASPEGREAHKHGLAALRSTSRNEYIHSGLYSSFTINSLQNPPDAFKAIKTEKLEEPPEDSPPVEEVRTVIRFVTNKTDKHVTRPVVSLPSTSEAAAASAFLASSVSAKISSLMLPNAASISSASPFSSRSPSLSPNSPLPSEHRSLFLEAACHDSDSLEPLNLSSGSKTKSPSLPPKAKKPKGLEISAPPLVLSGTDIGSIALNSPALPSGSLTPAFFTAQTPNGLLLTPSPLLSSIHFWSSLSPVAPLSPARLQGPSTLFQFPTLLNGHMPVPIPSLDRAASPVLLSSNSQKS
In a few lines:
as §1

SPIB, sequence (Q01892 whole entry): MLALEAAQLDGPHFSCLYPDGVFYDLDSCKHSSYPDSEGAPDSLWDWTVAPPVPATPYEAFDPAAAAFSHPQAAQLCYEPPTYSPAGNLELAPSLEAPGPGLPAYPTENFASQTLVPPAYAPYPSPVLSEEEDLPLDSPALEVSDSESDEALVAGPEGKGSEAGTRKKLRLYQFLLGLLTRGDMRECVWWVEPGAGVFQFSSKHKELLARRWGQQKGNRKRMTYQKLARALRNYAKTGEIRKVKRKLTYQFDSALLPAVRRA
ELF1, sequence (P32519 whole entry): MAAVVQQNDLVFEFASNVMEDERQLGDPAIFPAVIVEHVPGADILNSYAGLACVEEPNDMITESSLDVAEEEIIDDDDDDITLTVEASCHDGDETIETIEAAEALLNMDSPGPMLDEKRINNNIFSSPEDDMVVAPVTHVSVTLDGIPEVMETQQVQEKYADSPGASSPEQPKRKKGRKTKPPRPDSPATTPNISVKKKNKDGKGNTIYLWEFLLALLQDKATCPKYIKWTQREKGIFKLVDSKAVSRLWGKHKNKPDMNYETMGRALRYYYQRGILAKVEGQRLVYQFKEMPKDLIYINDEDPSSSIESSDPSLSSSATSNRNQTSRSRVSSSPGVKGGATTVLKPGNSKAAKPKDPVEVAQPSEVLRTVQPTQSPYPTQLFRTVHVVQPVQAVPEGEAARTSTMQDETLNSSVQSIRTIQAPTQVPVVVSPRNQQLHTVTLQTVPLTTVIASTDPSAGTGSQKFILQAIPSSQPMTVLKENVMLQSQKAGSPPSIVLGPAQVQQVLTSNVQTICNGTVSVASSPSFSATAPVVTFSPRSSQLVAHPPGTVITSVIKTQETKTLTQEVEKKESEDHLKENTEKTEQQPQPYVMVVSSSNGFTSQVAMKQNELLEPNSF

Turning to TTTGTT, the binding signal was 1.26 fold enrichment (6-mer frequency, TF over GST control) in [1]; 1.29 fold enrichment (6-mer frequency, TF over GST control) in test [2]; 1.31 fold enrichment (6-mer frequency, TF over GST control) in [3]; 1.28 fold enrichment (6-mer frequency, TF over GST control) in test [4]; 1.29 fold enrichment (6-mer frequency, TF over GST control) in test [5]; 1.35 fold enrichment (6-mer frequency, TF over GST control) in test [6]. Further, the binding signal in [7] is 1.22 fold enrichment (6-mer frequency, TF over GST control); in [8] it was 1.17 fold enrichment (6-mer frequency, TF over GST control); in test [9], 1.3 fold enrichment (6-mer frequency, TF over GST control).
With CTCCCG, the binding signal is 1.61 fold enrichment (6-mer frequency, TF over GST control) in [1]; 1.56 fold enrichment (6-mer frequency, TF over GST control) in test [2]; 1.62 fold enrichment (6-mer frequency, TF over GST control) in test [3]; 1.54 fold enrichment (6-mer frequency, TF over GST control) in test [4]; 1.57 fold enrichment (6-mer frequency, TF over GST control) in test [5]; 1.75 fold enrichment (6-mer frequency, TF over GST control) in [6]. Moreover, the binding signal was 1.45 fold enrichment (6-mer frequency, TF over GST control) in test [7]; 1.62 fold enrichment (6-mer frequency, TF over GST control) in [8]; 1.58 fold enrichment (6-mer frequency, TF over GST control) in [9].
For the sequence AGCACT, the binding signal in test [1] was 1.38 fold enrichment (6-mer frequency, TF over GST control); in [2], 1.52 fold enrichment (6-mer frequency, TF over GST control); in [3] it was 1.41 fold enrichment (6-mer frequency, TF over GST control); in [4], 1.48 fold enrichment (6-mer frequency, TF over GST control); in [5], 1.4 fold enrichment (6-mer frequency, TF over GST control); in test [6], 1.36 fold enrichment (6-mer frequency, TF over GST control). Further, the binding signal in test [7] is 1.4 fold enrichment (6-mer frequency, TF over GST control); in test [8], 1.44 fold enrichment (6-mer frequency, TF over GST control); in test [9], 1.62 fold enrichment (6-mer frequency, TF over GST control).
Regarding AAACTC, the binding signal in test [1] is 1.29 fold enrichment (6-mer frequency, TF over GST control); in test [2], 1.3 fold enrichment (6-mer frequency, TF over GST control); in [3] it was 1.15 fold enrichment (6-mer frequency, TF over GST control); in test [4], 1.17 fold enrichment (6-mer frequency, TF over GST control); in test [5], 1.25 fold enrichment (6-mer frequency, TF over GST control); in [6] it was 1.24 fold enrichment (6-mer frequency, TF over GST control). The binding signal in test [7] is 1.13 fold enrichment (6-mer frequency, TF over GST control); in test [8] it was 1.18 fold enrichment (6-mer frequency, TF over GST control); in test [9], 1.16 fold enrichment (6-mer frequency, TF over GST control).
Turning to TCGACC, the binding signal in [1] is 1.28 fold enrichment (6-mer frequency, TF over GST control); in test [2], 1.32 fold enrichment (6-mer frequency, TF over GST control); in test [3] it was 1.4 fold enrichment (6-mer frequency, TF over GST control); in [4] it was 1.27 fold enrichment (6-mer frequency, TF over GST control); in test [5], 1.29 fold enrichment (6-mer frequency, TF over GST control); in test [6] it was 1.23 fold enrichment (6-mer frequency, TF over GST control). Moreover, the binding signal in [7] was 1.29 fold enrichment (6-mer frequency, TF over GST control); in test [8] it was 1.28 fold enrichment (6-mer frequency, TF over GST control); in test [9], 1.35 fold enrichment (6-mer frequency, TF over GST control).
Turning to TGGCAT, the binding signal in test [1] is 1.23 fold enrichment (6-mer frequency, TF over GST control); in test [2] it was 1.2 fold enrichment (6-mer frequency, TF over GST control); in [3] it was 1.2 fold enrichment (6-mer frequency, TF over GST control); in test [4], 1.14 fold enrichment (6-mer frequency, TF over GST control); in [5], 1.17 fold enrichment (6-mer frequency, TF over GST control); in test [6], 1.12 fold enrichment (6-mer frequency, TF over GST control). Moreover, the binding signal in [7] was 1.11 fold enrichment (6-mer frequency, TF over GST control); in [8] it was 1.07 fold enrichment (6-mer frequency, TF over GST control); in test [9] it was 1.13 fold enrichment (6-mer frequency, TF over GST control).
Consider TTTACT, for which the binding signal in [1] was 1.41 fold enrichment (6-mer frequency, TF over GST control); in test [2], 1.56 fold enrichment (6-mer frequency, TF over GST control); in [3], 1.53 fold enrichment (6-mer frequency, TF over GST control); in test [4] it was 1.43 fold enrichment (6-mer frequency, TF over GST control); in [5], 1.43 fold enrichment (6-mer frequency, TF over GST control); in test [6], 1.51 fold enrichment (6-mer frequency, TF over GST control). For the same sequence, the binding signal in test [7] is 1.46 fold enrichment (6-mer frequency, TF over GST control); in test [8] it was 1.37 fold enrichment (6-mer frequency, TF over GST control); in [9], 1.41 fold enrichment (6-mer frequency, TF over GST control).
